Test results as given in PubChem BioAssay (NCATS).
Records with an inconclusive call do not appear. Where a call stands in place of a potency, no number is given. Activity calls are given as the source filed them. Calls come from the whole dose curve; as a rule, active = well fitted inhibition curve with a large enough effect; inconclusive = small, poorly fitted or top-dose-only effect; inactive = flat fitted curve, though single readings scatter.

Biological target: Calcium and integrin-binding protein 1 (Homo sapiens) (UniProt Q99828)
Sequence (Q99828 whole entry, looked up): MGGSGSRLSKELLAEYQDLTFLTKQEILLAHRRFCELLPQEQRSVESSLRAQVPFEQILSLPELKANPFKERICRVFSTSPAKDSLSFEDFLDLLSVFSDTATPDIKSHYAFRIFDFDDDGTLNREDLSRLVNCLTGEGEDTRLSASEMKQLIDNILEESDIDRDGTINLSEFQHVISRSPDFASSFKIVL
Test: Primary qHTS for Identification of Calcium Integrin Binding Protein 1 (CIB1) Competitor (AID 1508620);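 note: GST tagged CIB1 binding a fluorescein labelled alphaIIb integrin peptide tracer; top concentration of the series differs between compounds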
Details: CIB1-GST / FITC-alphaIIb peptide fluorescence polarization; series mostly up to 114 µM
How it was run: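 CIB1-GST (1 uM final) and compound incubated 15 min at room temperature before adding FITC-alphaIIb peptide tracer (100 nM final). Competition for binding read by fluorescence polarization (ex 480, em 540) after another 15 min at room temperature.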

Row | SMILES | Potency
1 | CC(C)(C)Nc1nc(C#N)nc(Nc2ccccc2)n1 | inactive
2 | Cn1cnc(CCNc2ncnc3ccc(-c4ccc5c(c4)OCO5)cc23)c1 | inactive
3 | O=S(=O)(c1ccc2c(c1)OCCO2)C1CCC(O)CC1 (stereo not given) | inactive
4 | O=S(=O)(c1ccc2c(c1)OCO2)N1CCN(S(=O)(=O)c2c(F)cccc2F)CC1 | inactive
5 | Cc1ccc(CCCn2c(CCNC(=O)C3CCCCC3)nc3ccccc32)cc1 | inactive
6 | Nc1ccccc1C(=O)NCc1ccco1 | inactive
7 | Cn1nnnc1Sc1ncnc2scc(-c3ccc(Cl)cc3)c12 | inactive
8 | Cc1nnc(-c2cnn(C)c2N)n1CCCn1ccnc1 | inactive
9 | O=C(OCC#CCSc1nnc(-c2cccc3ccccc23)o1)c1sccc1Cl | inactive
10 | NC(=O)C1CCN(c2nc(-c3cccs3)cs2)CC1 | inactive
11 | COc1cc(F)c(S(=O)(=O)N2CCCN(S(=O)(=O)c3ccc4c(c3)OCCO4)CC2)c(F)c1 | inactive
12 | N#Cc1ccc(OC2=NS(=O)(=O)c3ccccc32)cc1 | inactive
13 | N=c1c2c(ncn1-c1ccccc1)Oc1ccc3ccccc3c1C2c1ccc2c(c1)CCO2 (stereo not given) | inactive
14 | CCOC(=O)c1[nH]c2c(c1C)C(=O)CCC2 | inactive
15 | COC(=O)c1ccc(Nc2nc(-c3ccncc3)nc3ccccc23)cc1OC | inactive
16 | COc1cc(O)c(C(CC(=O)N2CCCC2)c2ccc3c(c2)OCO3)c(OC)c1 (stereo not given) | inactive
17 | N#Cc1nc(Nc2ccc(C(F)(F)F)cc2)nc(NC2CCCC2)n1 | inactive
18 | O=C(Nc1ccc(N2CCOCC2)c(C(F)(F)F)c1)Nc1nnc(-c2ccncc2)s1 | inactive
19 | COc1ccc(-c2nnc3n2N=C(c2ccccc2OC)CS3)cc1OC | inactive
20 | Cc1ccc(OCCn2c(CCNC(=O)c3ccc(C(C)(C)C)cc3)nc3ccccc32)cc1 | inactive

Row | SMILES | Potency
21 | Cc1ccc(CCN2C(=O)c3ccc(C(=O)O)cc3C2=O)cc1 | inactive
22 | N#Cc1cccc(-c2ccc(NC(=O)c3cccs3)cn2)c1 | inactive
23 | Cc1ccc(NS(=O)(=O)c2ccc3c(c2)N(C)C(=O)CO3)cc1C | inactive
24 | N#Cc1c(-c2ccccc2C(F)(F)F)nc2ccccc2c1NCc1ccc(-c2cccnc2)cc1 | inactive
25 | CCOC(=O)c1ccc(-c2ccc3ncnc(N(C)Cc4ccc(C)o4)c3c2)o1 | inactive
26 | CNc1nc(C#N)c(-c2cccc3ccccc23)o1 | inactive
27 | COc1cc(/C=C2\C(=O)Nc3ccccc32)ccc1O | inactive
28 | O=C(Nc1ncc(Cc2ccc(C(F)(F)F)cc2)s1)c1ccco1 | inactive
29 | O=C1CCc2cc(S(=O)(=O)Nc3ccc(F)cc3)ccc2N1 | inactive
30 | Cc1cc2c(s1)c1cnn(Cc3cc(F)c(Cl)cc3Cl)c(=O)c1n2C | inactive
31 | O=C1CN(S(=O)(=O)c2c(F)cccc2F)CCN1S(=O)(=O)c1ccc2c(c1)OCCO2 | inactive
32 | CC(C)(C)c1cccc(-n2cnc3cc(C(=O)N4CCCCC4)ccc32)c1 | inactive
33 | O=C(c1ccccc1O)N(Cc1ccco1)Cc1ccco1 | inactive
34 | CC(=O)Nc1sc2c(c1-c1ccc3nc[nH]c3c1)CCNC2 | inactive
35 | COc1cc(O)c(C(CC(=O)N2CCCC(COc3ccc(F)cc3)C2)c2ccc3c(c2)OCO3)c(OC)c1 (stereo not given) | inactive
36 | O=C1COc2cc([S+](=O)([O-])Nc3ccc(Cl)c(Cl)c3)c(Cl)cc2N1 | inactive
37 | O=C(OCC#CCSc1nnc(-c2cccc3ccccc23)o1)c1ccc(F)nc1 | inactive
38 | N#Cc1c(-c2ccc(C(=O)c3ccc(O)cc3)cc2)no[n+]1[O-] | inactive
39 | O=C(Cc1ccc(Cl)c(Cl)c1)Nc1ccc([S+](=O)([O-])Nc2ncn[nH]2)cc1 | inactive
40 | O=C(Nc1nnc(-c2ccncc2)s1)Nc1ccc(Cl)cc1F | inactive
